Hit rate of the full screen: of about 50,000 compounds, about 800 (1.6%) showed an effect of 50% or more. This is one part of a sample in which strong results are shown more often than they occur.
biological target: Bcl-2-like protein 10 (Homo sapiens) (UniProt Q9HD36); assay: Phenotype converters, Bcl-B/TR3 peptide binding displacement, primary biochemical FP (AID 1240); conditions: GST-Bcl-B / FITC-TR3 peptide fluorescence polarization; stronger effect = higher value; compound at 3.75 mg/L;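 note: 0% = Bcl-B with tracer peptide and DMSO and 100% = tracer peptide lacking Bcl-B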
Sequence (Q9HD36 whole entry, looked up): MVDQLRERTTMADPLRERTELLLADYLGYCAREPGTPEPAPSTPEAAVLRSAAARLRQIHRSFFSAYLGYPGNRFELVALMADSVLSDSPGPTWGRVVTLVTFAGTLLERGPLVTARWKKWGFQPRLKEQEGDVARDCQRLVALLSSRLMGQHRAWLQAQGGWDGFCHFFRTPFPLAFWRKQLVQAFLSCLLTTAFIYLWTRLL

Structure (SMILES) | displacement
Cc1cc2[nH]c(=O)cc(-c3ccccc3)n2n1 | -5.3%
O=[N+]([O-])c1ccc(/C=N\Nc2nc(-c3ccccc3)c3cc(Cl)ccc3n2)o1 | -5.3%
CS(=O)(=O)N(Cc1ccc(Cl)cc1)c1ccc(C(=O)NCc2ccco2)cc1 | -14.6%
CCOC(=O)C1=C(C)N=c2s/c(=C\c3ccco3)c(=O)n2C1c1ccccc1OC (centres undefined) | 74.3%
N#C/C(=C\c1ccc(-c2ccc(Cl)cc2)o1)c1ccc(Cl)cc1 | 123%
CN(C)c1ccc(/C=C(/C#N)C(=O)Nc2cccc(Br)c2)cc1 | 53.8%
C=CCN1C(=O)/C(=C\c2ccc(OCc3ccccc3)c(OCC)c2)SC1=S | 49.5%
Cc1ccc(OCCOc2ccc(Br)cc2C=C2C(=O)NC(=S)NC2=O)cc1 | -23.5%
O=C1C2=C(Nc3ccccc3SC2c2ccc([N+](=O)[O-])cc2)c2ccccc21 (centres undefined) | -6%
COc1cccc(-c2csc(-c3cc4cccc(OC)c4oc3=O)n2)c1 | -23.1%
NC(=O)c1cccc(N=Cc2cc(Cl)cc(Cl)c2O)c1 | 145%
O=C1CCCC2=C1C(c1ccc([N+](=O)[O-])cc1)C1=C(CCCC1=O)N2c1ccc(Cl)cc1 | 17.8%
COc1cc(/C=C2\C(=O)NC(=O)N(c3ccc(Cl)cc3)C2=O)cc(Cl)c1OC | -2.2%
CC(=O)C1=C(O)C(=O)N(C)C1c1ccccc1[N+](=O)[O-] (centres undefined) | 2.8%
O=C(Nc1cccc2ccccc12)c1cc(-c2ccco2)nc2ccccc12 | 34.2%
Cc1ccccc1CNC(=O)CN(c1ccc(Oc2ccccc2)cc1)S(C)(=O)=O | 7.2%
CC1=C(C(=O)OC2CCCCC2)C(c2ccc(Br)cc2)NC(=O)N1 (centres undefined) | 17.5%
C=C(C)C1CC=C(C)/C(=N/NC(=O)c2cccc(C)c2)C1 (centres undefined) | 14.9%
Cc1nc(-c2ccccc2)nc2[nH]c(-c3ccccc3)cc(=O)c12 | 69.8%
COc1ccc(C2Nc3ccccc3C(=O)N2Cc2ccccc2)cc1Cn1nc(C)c(Br)c1C (centres undefined) | 15.4%
CCc1ccc(NC(=O)C(=O)NCCCO)cc1 | 5%
O=C(CN1C(=O)/C(=C/c2cccc(Br)c2)SC1=S)Nc1ccccn1 | 69%
O=C(Nc1ccc(-c2nc3ccccc3s2)c(O)c1)c1ccc(-c2cccc([N+](=O)[O-])c2)o1 | 6.1%
O=c1/c(=C/c2ccc3c(c2)OCO3)sc2nc3ccccc3n12 | 69.3%
C=CCN1C(=O)/C(=C/c2ccccc2OCc2ccccc2Cl)SC1=S | 11.6%
O=C1c2cccc3c(N4CCCCC4)ccc(c23)C(=O)N1c1ccc(Cl)cn1 | 25.4%
CCOc1cc(/C=c2/sc3nc4ccccc4n3c2=O)cc(I)c1OCC | 77.3%

Structure (SMILES) | displacement
COC(=O)C1=C(C)N(c2ccc(Cl)cc2)/C(=C\c2ccc(OCC(=O)Nc3ccccc3OC)cc2)C1=O | 10.4%
CCCN=C(C)c1c(C)[nH]n(-c2nc3ccccc3s2)c1=O | 68.8%
Cc1ccccc1-n1c(O)c(C=NCCCn2ccnc2)c(=O)[nH]c1=O | -3.4%
CN(C)c1ccc(N/C(N)=N/c2nc(C(F)(F)F)cc(=O)[nH]2)cc1 | -5.8%
COc1ccc(-c2cc(C(F)(F)F)n3nc(C(=O)NCCCn4ccnc4)c(Cl)c3n2)cc1 | 105%
Cc1cccc(/C=C2/SC(=S)N(CN3CCCCC3)C2=O)c1 | 11.3%
CSc1ccc(-c2ncnn2-c2cccc(Cl)c2)cc1 | -4.7%
Cc1cc(C=C2C(=O)NC(=O)NC2=O)c(-c2ccccc2)n1-c1ccccc1 | 150%
O=C1CNC(=O)c2c(ncn2Cc2ccccc2)N1 | -13.2%
O=C1OC(c2ccc(F)cc2)=N/C1=C\c1ccc(Cl)cc1 | 4.3%
CCOc1cc(C2/C(=C(\O)c3ccc(C)cc3)C(=O)C(=O)N2c2nncs2)ccc1O (centres undefined) | 8.3%
O=C1/C(=C/Nc2ccccc2NS(=O)(=O)c2ccccc2)CCc2ccccc21 | 10.4%
O=C(N/N=C/c1ccc(O)c(O)c1)c1cccc(F)c1 | -6.6%
COc1ccccc1OCCn1cc(/C=C2/C(=O)NC(=O)N(c3ccccc3)C2=O)c2ccccc21 | 1.6%
COc1ccc(OCCOCCN2CCC(C)CC2)cc1 | -9.4%
CCOc1ccc(/C=C/C(=O)c2ccc(F)cc2)cc1 | -0.4%
COc1ccc(C2=NN(c3ccccc3)C(c3ccccc3F)C2)cc1 (centres undefined) | 53.9%
CCOn1c(=O)c(C)[n+]([O-])c2ccccc21 | 14.9%
O=C(NCCCn1ccnc1)c1ccccc1Br | -8.7%
COc1ccc(C(=O)O/N=C(\N)c2ccccc2)cc1 | -9.3%
COc1cccc(/C=C2\SC(=S)N(Cc3ccccc3)C2=O)c1OC | 8.6%
Cc1cc(C)c(/C(O)=C/c2nc3ccccc3oc2=O)c(C)c1 | 13.8%
N#C/C(=C\c1cccs1)c1nc2ccccc2s1 | -12.5%
Cc1ccc(-c2noc(-c3cccc([N+](=O)[O-])c3C)n2)cc1 | 6.9%
COC(=O)c1cnn2c1NC(c1ccccc1)CC2C(F)(F)F (centres undefined) | 6.5%
Cc1c(N2C(=O)/C(=C/c3cccs3)SC2=S)c(=O)n(-c2ccccc2)n1C | 8.6%
COc1cc([N+](=O)[O-])ccc1-c1ccc(/C=C2\C(=O)NC(=S)N(c3ccc(Cl)cc3)C2=O)o1 | 16.2%

From PubChem BioAssay AID1240 (Sanford-Burnham Center for Chemical Genomics, 2008)
